This note sets out measurements from PubChem BioAssay (NCATS).

The source made the active and inactive calls. No rule for the calls is given here.

Experiment [1] can be described thus: Immunotoxin (HA22) sensitization/mitigation study. Vehicle arm (PBS) (AID 1159510).
A short description of experiment [2]: Immunotoxin (SS1P) sensitization/mitigation study. Vehicle arm (DMEM) (AID 1159513).
Potency is read from the fitted curve at half-maximal effect.

For `O=C(Nc1ccccc1-c1cn2c(CN3CCNCC3)csc2n1)c1cnc2ccccc2n1`, the Potency in experiment [1] was 26.4 µM (active).
The same measure, in the same setting: the result for `N#Cc1ccc(COC[C@H]2O[C@@H](n3c(NCc4ccc(Cl)c(Cl)c4)nc4c(N)ncnc43)[C@@H](O)[C@@H]2O)cc1` reads 23.5 µM (active); that for `CNCc1ccc(-c2[nH]c3cc(F)cc4c3c2CCNC4=O)cc1`, 20.9 µM (active).
Still for that read-out and setting: the result for `N#CC[C@H](C1CCCC1)n1cc(-c2ncnc3[nH]ccc23)cn1` reads 23.5 µM (active); that for `CC[C@H](Nc1ncnc2nc[nH]c12)c1nc2cccc(F)c2c(=O)n1-c1ccccc1`, 20.9 µM (active).
With `CCCCn1c(=O)n(Cc2ccccc2F)c(=O)c2[nH]c(Cc3ccc(NC(C)=O)cc3)nc21`, the Potency entry in experiment [1] was “inactive”.
The same measure, in the same setting: to `Clc1ccc2ncc(-c3cccc(NC4CNC4)n3)n2c1` belongs 20.9 µM (active).
Still for that read-out and setting: to `CN(C)CCCNC(=O)c1ccc(-c2cc(O)c3ncccc3c2)cc1` belongs 16.6 µM (active).
Same read-out and setting: to `O=C(Nc1cccc(Cl)c1)Nc1ncc(CCNc2ncnc3ccsc23)s1` belongs 29.6 µM (active).
`Cc1ccccc1C(C(=O)NC1CCCC1)N(C(=O)Cn1cnc2ccccc21)c1cccc(F)c1` (centres undefined): the Potency in experiment [1] was 23.5 µM (active).
Consider `CN(C)Cc1ccc(-c2nc3cccc4c3n2CCNC4=O)cc1`, for which the Potency in experiment [1] was 23.5 µM (active).
Still for that read-out and setting: to `O=C(c1cc(Cc2n[nH]c(=O)c3ccccc23)ccc1F)N1CCN(C(=O)C2CC2)CC1` belongs 14.8 µM (active).
On the same count and under the same terms, to `CCOC(CN1C(=O)[C@](CC(=O)Nc2ccc(C)cc2)(NC(=O)Nc2ccc(C)cc2)c2ccccc21)OCC` belongs 23.5 µM (active); to `CC(C)(C)c1cc(NC(=O)Nc2ccc(-c3cn4c(n3)sc3cc(OCCN5CCOCC5)ccc34)cc2)no1`, 0.59 µM (active); to `C[C@@H]1CN(CC(=O)Nc2ccc3c(c2)Cc2cccc(-c4cc(=O)cc(N5CCOCC5)o4)c2S3)C[C@H](C)O1`, 16.6 µM (active).
On the same count and under the same terms, to `O=C(c1ccc(Nc2nccc(-c3cc4ccccc4s3)n2)cc1)N1CCC(N2CCCC2)CC1` belongs 16.6 µM (active); to `COc1ccc(CCN(C)CCCOc2ccc(S(=O)(=O)c3[nH]c4ccccc4c3C(C)C)cc2)cc1OC`, 26.4 µM (active); to `CC(C)(C)c1cc(C(C)(C)C)c(NC(=O)c2c[nH]c3ccccc3c2=O)cc1O`, 16.6 µM (active).
For `CN(C)C1CCN(C(=O)c2ccc(NC(=O)Nc3nc(N4CCOCC4)nc(N4CCOCC4)n3)cc2)CC1`, the Potency in experiment [1] was 0.166 µM (active).
Same read-out and setting: to `CNC1CCN(C(Cc2cccc(-c3ccncc3)c2)C(=O)c2sc3c(F)ccc(F)c3c2Cl)CC1` (centres undefined) belongs 20.9 µM (active); to `CC1(C)CCC(c2ccc(Cl)cc2)=C(CN2CCN(c3ccc(C(=O)NS(=O)(=O)c4ccc(N[C@H](CCN5CCOCC5)CSc5ccccc5)c(S(=O)(=O)C(F)(F)F)c4)cc3)CC2)C1`, 0.332 µM (active); to `CCC[C@H](NC(=O)C(C#N)=Cc1cccc(Br)n1)c1ccccc1`, 1.05 µM (active).
Regarding `COc1ccc(C2=N[C@H](c3ccc(Cl)cc3)[C@H](c3ccc(Cl)cc3)N2C(=O)N2CCNC(=O)C2)c(OC(C)C)c1`, in experiment [1], the Potency was 2.64 µM (active).
For `NC(CO)(CO)CCc1ccc(Sc2cccc(OCc3ccccc3)c2)cc1Cl`, the Potency in experiment [1] was 23.5 µM (active).
The same measure, in the same setting: to `CCn1c(-c2nonc2N)nc2c(C#CC(C)(C)O)ncc(OC[C@H]3CCCNC3)c21` belongs 10.5 µM (active); to `CCN(CC)CCCCNc1nc2cc(Cl)c(Cl)cc2nc1-c1ccc(-c2cccs2)s1`, 18.7 µM (active).
Still for that read-out and setting: to `COc1cccc(OC)c1-c1cc(C(=O)NC2(C(=O)O)C3CC4CC(C3)CC2C4)nn1-c1ccnc2cc(Cl)ccc12` (centres undefined) belongs 29.6 µM (active); to `COc1cc(C)c(Sc2cnc(NC(=O)c3ccc(CNC(C)C(C)(C)C)cc3)s2)cc1C(=O)N1CCN(C(C)=O)CC1` (centres undefined), 14.8 µM (active); to `CC[C@@H]1C(=O)N(C)c2cnc(Nc3ccc(C(=O)NC4CCC(N5CCN(CC6CC6)CC5)CC4)cc3OC)nc2N1C(C)C` (some centres undefined), 0.0132 µM (active).
Still for that read-out and setting: the result for `CC(O)=C(C#N)C(=O)Nc1ccc(C(F)(F)F)cc1` reads 16.6 µM (active); that for `CN1CCN(CCOc2cc(OC3CCOCC3)c3c(Nc4c(Cl)ccc5c4OCO5)ncnc3c2)CC1`, 20.9 µM (active).
Regarding `COc1cc2c(Oc3ccc4[nH]c(C)cc4c3F)ncnc2cc1OCCCN1CCCC1`, the Potency in experiment [1] is 13.2 µM (active).
On the same count and under the same terms, to `CS(=O)(=O)c1cccc(CNc2nc(Nc3ccc4c(c3)CCC(=O)N4)ncc2C(F)(F)F)c1` belongs 4.69 µM (active).
On the same count and under the same terms, the result for `NC(=O)C1CCCc2c1[nH]c1ccc(Cl)cc21` (centres undefined) reads “inactive”; that for `CCCn1c(=O)c2[nH]c(C34CC5CC3C[C@@H](C5)C4)nc2n(CCC)c1=O`, 16.6 µM (active).
Same read-out and setting: to `CCCS(=O)(=O)Nc1ccc(F)c(C(=O)c2c[nH]c3ncc(-c4ccc(Cl)cc4)cc23)c1F` belongs 23.5 µM (active).
In the case of `C=CCn1c(=O)c2cnc(Nc3ccc(N4CCN(C)CC4)cc3)nc2n1-c1cccc(C(C)(C)O)n1`, the figures for the Potency in experiment [1] and in experiment [2] were 0.187 µM (active) and 0.166 µM (active), respectively.
On the same counts, the results for `CCn1c(-c2nonc2N)nc2cnc(Oc3cccc(NC(=O)c4ccc(OCCN5CCOCC5)cc4)c3)cc21` are 18.7 µM (active) and 7.43 µM (active).
The matching figures for `Nc1cccc(S(=O)(=O)N2CCCN(S(=O)(=O)c3ccc4c(c3)OCCO4)CC2)c1`: “inactive” and “inactive”.
On the same counts, the results for `O=C(NCCS(=O)(=O)c1ccc(C(F)(F)F)cn1)c1ccc(Cl)cc1` are “inactive” and “inactive”.
Consider `COc1cc(Oc2ccnc3cc(OC)c(OC)cc23)ccc1NC(=O)NC(C)c1nccs1` (centres undefined), for which the figures for the Potency in experiment [1] and in experiment [2] were 16.6 µM (active) and 20.9 µM (active), respectively.
On the same counts, the results for `COc1cc2nc(-c3ccc(N4CCN(C)CC4)cc3)nc(NCCN3CCOCC3)c2cc1OC` are 2.35 µM (active) and 18.7 µM (active).
With `c1ccc2c(CCNc3ccc(Nc4ccncc4)cc3)c[nH]c2c1`, the Potency in experiment [1] is 1.87 µM (active); in experiment [2], 20.9 µM (active).
The matching figures for `C=CC(=O)Nc1cccc(Oc2nc(Nc3ccc(N4CCN(C)CC4)cc3OC)ncc2Cl)c1`: 16.6 µM (active) and 23.5 µM (active).
The matching figures for `Nc1nc(Nc2ccc(S(N)(=O)=O)cc2)nn1C(=O)c1c(F)cccc1F`: 0.833 µM (active) and 3.72 µM (active).
In the case of `Cc1ccc(C(N)=O)cc1Nc1nccc(-c2cn(C(C)C)c3cnccc23)n1`, the values for the Potency in experiment [1] and in experiment [2] were 2.64 µM (active) and 7.43 µM (active), respectively.
`COC(=O)Nc1ccc(-c2nc(N3CCOCC3)c3cnn(C4CCN(C(=O)OC)CC4)c3n2)cc1`: the Potency in experiment [1] was 16.6 µM (active); in experiment [2] it was 0.187 µM (active).
On the same counts, the results for `Cc1cc2c(F)c(Oc3ncnn4cc(OC[C@@H](C)O)c(C)c34)ccc2[nH]1` are 14.8 µM (active) and 14.8 µM (active).
On to `COc1cc2c(Oc3ccc(-c4cnc(Nc5ccc(F)cc5)n(C)c4=O)cc3F)ccnc2cc1OCCCN1CCOCC1`, for which the Potency in experiment [1] is 18.7 µM (active); in experiment [2] it was 20.9 µM (active).
On the same counts, the results for `Cn1c(Nc2ccc(C(F)(F)F)cc2)nc2cc(Oc3ccnc(-c4ncc(C(F)(F)F)[nH]4)c3)ccc21` are 11.8 µM (active) and 23.5 µM (active).
The matching figures for `O=C(Nc1ccc(OC(F)(F)F)cc1)c1sccc1NCc1ccnc2ccccc12`: 18.7 µM (active) and 18.7 µM (active).
The matching figures for `CCC=CC[C@H]1C(=O)CC[C@@H]1CC(=O)OC`: “inactive” and “inactive”.
For `O=C(O)c1ccc2cc(-c3ccc(O)c(C45CC6CC(CC(C6)C4)C5)c3)ccc2c1`, the Potency in experiment [1] was 0.0935 µM (active); in experiment [2] it was 18.7 µM (active).
On the same counts, the results for `Cc1cc([C@@H](C)Nc2ccccc2C(=O)O)c2nc(N3CCOCC3)cc(=O)n2c1` are 14.8 µM (active) and 20.9 µM (active).
With `Cc1cn(-c2cc(NC(=O)c3ccc(C)c(Nc4nccc(-c5cccnc5)n4)c3)cc(C(F)(F)F)c2)cn1`, the figures for the Potency in experiment [1] and in experiment [2] were 14.8 µM (active) and 26.4 µM (active), respectively.
As for `CCc1cc(Nc2nccc(-c3c(-c4ccc(OC)c(C(=O)Nc5c(F)cccc5F)c4)nc4ccccn34)n2)c(OC)cc1N1CCC(N2CCN(S(C)(=O)=O)CC2)CC1`, the Potency in experiment [1] is 3.72 µM (active). Besides, the Potency result in experiment [2] is “inactive”.
On the same counts, the results for `O=C(OCC#CCSc1nnc(-c2ccc3ccccc3c2)o1)c1cc2ccccc2s1` are “inactive” and “inactive”.
The matching figures for `CCOc1ccn(-c2ccc(F)cc2)c(=O)c1C(=O)Nc1ccc(Oc2ccnc(N)c2Cl)c(F)c1`: 18.7 µM (active) and 23.5 µM (active).
The matching figures for `NC(=O)c1ccc(-c2nc(-c3ccc4c(c3)OCO4)c(-c3ccccn3)[nH]2)cc1`: “inactive” and “inactive”.
`COc1ccc(C=Cc2cc(OC)c(OC)c(OC)c2)cc1O`: the Potency result in experiment [1] is “inactive”. In addition, the Potency in experiment [2] is 0.0019 µM (active).
On the same counts, the results for `CCOC(=O)C(C)Oc1cccc2c(=O)n(CC(=O)Nc3ccc4c(c3)OCCO4)ccc12` (centres undefined) are “inactive” and “inactive”.
The matching figures for `Cc1cc(Nc2nc(N[C@@H](C)c3ncc(F)cn3)ncc2Cl)n[nH]1`: “inactive” and “inactive”.
The matching figures for `O=C(O)[C@H](Cc1c[nH]c2ccccc12)N1C(=O)c2ccccc2C1=O`: “inactive” and “inactive”.
Turning to `C[C@@H](N)C1CCC(C(=O)Nc2ccncc2)CC1` (some centres undefined), the Potency entry in experiment [1] and in experiment [2] was “inactive” in each case.
As for `CC(C)c1ccc2c(c1)c(SC(C)(C)C)c(CC(C)(C)C(=O)O)n2Cc1ccc(Cl)cc1`, the figures for the Potency in experiment [1] and in experiment [2] were 13.2 µM (active) and 11.8 µM (active), respectively.
On the same counts, the results for `Cc1[nH]c2ccccc2c1CCNCc1ccc(C=CC(=O)NO)cc1` are 0.0105 µM (active) and 0.0296 µM (active).
The matching figures for `COc1cc2c(cc1OC)CN(CCc1ccc(NC(=O)c3cccc4c(=O)c5cccc(OC)c5[nH]c34)cc1)CC2`: 18.7 µM (active) and “inactive”.
On the same counts, the results for `COCC(=O)NCC=Cc1ccc2ncnc(Nc3ccc(Oc4ccc(C)nc4)c(C)c3)c2c1` are 23.5 µM (active) and 18.7 µM (active).
Take `CC1=C(CO)C(=O)O[C@@H]([C@@H](C)[C@H]2CC[C@H]3[C@@H]4C[C@H]5O[C@]56[C@@H](O)C=CC(=O)[C@]6(C)[C@@H]4CC[C@]23C)C1`: the figures for the Potency in experiment [1] and in experiment [2] were 0.0743 µM (active) and 3.72 µM (active), respectively.
In the case of `C#Cc1cccc(Nc2ncnc3cc(OC)c(OCCCCCCC(=O)NO)cc23)c1`, the Potency in experiment [1] is 0.132 µM (active); in experiment [2] it was 0.526 µM (active).
